Test system: Plasmodium falciparum NF54 gametocytes
Experiment: viability index relative to DMSO control (fraction); higher = less gametocyte killing
Settings: 12.5 µM, incubation time: 72 h
Method in brief: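 The viability index was calculated as the gametocyte particle count over the plate mean of solvent-only wells. For this, P. falciparum NF54 gametocytes of every stage (I–V) were held with compound at 12.5 µM for 72 hr at 37°C under low oxygen in 384-well plates. MitoTracker Red CMXRos staining for 20 min was followed by transfer of 5 µl into 40 µl of 500 nM dye in serum-free medium, with three fields imaged after 30 min.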

[1] = gametocyte stage: Stage I viability index
[2] = gametocyte stage: Stage II viability index
[3] = gametocyte stage: Stage III viability index
[4] = gametocyte stage: Stage IV viability index
[5] = gametocyte stage: Stage V viability index

| Structure (SMILES) | viability index [1] | viability index [2] | viability index [3] | viability index [4] | viability index [5] |
| --- | --- | --- | --- | --- | --- |
| CCOc1ccc(C2N(C)c3ccccc3N2C)cc1 | 0.996 | 1.03 | 1.08 | 0.985 | 0.901 |
| C=C(C)CCC(C)N1CCC(N2CCC(C(=O)NCCc3ccccc3)CC2)CC1 (stereo not given) | 0.538 | 0.665 | 0.948 | 0.845 | 0.758 |
| Cc1ccc(OCCCCCCNCCO)c(C)c1 | 1.13 | 1.04 | 1.05 | 0.934 | 0.909 |
| O=C(Nc1ccc(-c2nc3cc4ccccc4cc3[nH]2)cc1)c1cccc(Br)c1 | 0.028 | 0.421 | 0.851 | 0.873 | 0.909 |
| Cc1ccc(-c2cc3nc4c(c(O)n3n2)CCCC4)cc1 | 0.537 | 0.804 | 0.894 | 0.766 | 0.857 |
| FC(F)(F)c1ccc(Nc2nnnc3ccccc23)cc1 | 0.604 | 0.736 | 0.921 | 0.72 | 0.868 |
| Cc1cc(N2CCCC2)nc(Nc2ccc(NC(=O)CCc3ccccc3)cc2)n1 | 0.0734 | 0.0508 | 0.261 | 0.345 | 0.13 |
| O=C(Nc1cccc(C2=NCCN2)c1)Nc1cccc(C2=NCCN2)c1 | 0.565 | 0.718 | 0.773 | 0.908 | 0.818 |
| COc1ccc(NC(=O)C2c3ccccc3C(=O)N(CC(C)C)C2c2cccs2)cc1Cl (stereo not given) | 0.0453 | 0.00483 | 0.0636 | 0.24 | 0.11 |
| CCOC(=O)c1cnc2c(CC)cccc2c1O | 1.15 | 0.838 | 0.966 | 0.835 | 0.844 |
| COc1cccc(Nc2nc(N)c3ccccc3n2)c1 | 0.131 | 0.524 | 0.786 | 0.797 | 0.649 |
| CCc1ccc(Nc2cc(C)c3ccc(O)cc3n2)cc1 | 0.238 | 0.256 | 0.706 | 0.827 | 0.945 |
| CCOC(=O)c1c(NC(=O)c2ccccc2)sc2c(O)c(CN(CC)CC)ccc12 | 0.0641 | 0.129 | 0.32 | 0.517 | 0.407 |
| CCCCCC(=O)N1c2ccccc2N=C2CC(c3ccc(OC)c(OC)c3)CC(O)=C2C1c1ccc(C(F)(F)F)cc1 (stereo not given) | 0.0365 | 0.0251 | 0.0919 | 0.219 | 0.429 |
| c1ccc2c(NCCc3c[nH]c4ccccc34)c3ccccc3nc2c1 | 0.145 | 0.22 | 0.609 | 0.687 | 0.675 |
| CN1CCN(c2c3c(c(C#N)c4nc5ccccc5n24)CCC3)CC1 | 1.02 | 0.865 | 1.03 | 1.05 | 0.846 |
| COc1cc(-c2nc(-c3ccccc3)c(-c3ccccc3)[nH]2)cc(OC)c1O | 0.0446 | 0.247 | 0.358 | 0.532 | 0.221 |
| CCOc1cc2c(cc1OCC)C(c1cc(Cl)c(O)c(OCC)c1)NCC2 (stereo not given) | 0.0402 | 0.163 | 0.539 | 0.829 | 0.922 |
| Oc1ccccc1CN1CCC2(CCCN(Cc3ccccc3F)C2)C1 (stereo not given) | 0.0166 | 0.161 | 0.509 | 0.657 | 1.07 |
| Cc1ccc(Nc2nc(N)c3ccccc3n2)cc1Cl | 0.0341 | 0.49 | 0.695 | 0.753 | 0.481 |

| Structure (SMILES) | viability index [1] | viability index [2] | viability index [3] | viability index [4] | viability index [5] |
| --- | --- | --- | --- | --- | --- |
| O=C1c2ccc3c4c(ccc(c24)C(=O)N1CCCCO)C(=O)N(CCCCO)C3=O | 0.364 | 0.261 | 0.204 | 0.168 | 0.182 |
| COc1ccc(N2CCN(C(CNC(=O)C3CCCCC3)c3ccc4c(c3)OCO4)CC2)cc1 (stereo not given) | 0.912 | 0.986 | 1.04 | 0.86 | 0.758 |
| COc1cccc(C=Cc2nc(=O)c3ccccc3o2)c1OC | 0.751 | 0.717 | 0.809 | 0.948 | 0.967 |
| OCCNc1nc(Nc2ccc(Cl)c(Cl)c2)nc2ccccc12 | 0.0254 | 0.246 | 0.665 | 0.484 | 0.442 |
| Oc1ccccc1CN1CCN(C(c2ccccc2)c2ccccc2)CC1 | 0.0221 | 0.102 | 0.437 | 0.535 | 0.615 |
| CC(C)(C)c1ccc2c(c1)CN(Cc1ccc(Cl)cc1)CO2 | 0.12 | 0.192 | 0.385 | 0.633 | 0.442 |
| Oc1c2c(nc3cc(-c4ccccc4)nn13)CCCC2 | 1.07 | 0.786 | 1.07 | 0.878 | 0.879 |
| Cc1cccc(-n2ncc3c(=O)[nH]c(-n4nc(C)cc4NC(=O)c4cc5ccccc5o4)nc32)c1 | 0.466 | 0.473 | 0.792 | 0.9 | 0.791 |
| CCOc1ccc(-c2nonc2NC(=O)c2cccc(C)c2)cc1OCC | 0.0619 | 0.0773 | 0.0679 | 0.222 | 0.626 |
| COc1ccc2c(c1)OC(O)(C(F)(F)C(F)(F)F)CC2=O (stereo not given) | 0.676 | 0.929 | 1.15 | 0.97 | 1.11 |
| CCn1c(SCC(=O)Nc2cc(C(F)(F)F)ccc2Cl)nc2ccccc2c1=O | 0.787 | 0.953 | 1.17 | 1.14 | 1.03 |
| COc1cccc(O)c1CN1CCC2(CCCN(Cc3ccc(F)cc3)C2)C1 (stereo not given) | 0.0144 | 0.0986 | 0.446 | 0.602 | 0.615 |
| COc1ccc(N2CCN(C(CNC(=O)CC(C)(C)C)c3ccc4c(c3)OCO4)CC2)cc1 (stereo not given) | 1.04 | 0.928 | 1.02 | 0.826 | 0.727 |
| CNCCCNc1ccnc2cc(Cl)ccc12 | 0.0398 | 0.291 | 0.704 | 0.875 | 0.747 |
| O=C(NCCCN1CCC(N2CCCCC2)CC1)C1=Cc2cc(Br)ccc2OC1 | 0.0935 | 0.427 | 0.742 | 0.699 | 0.312 |
| CCOc1cc(Cl)c(C(C)NC(=O)c2ccccc2)cc1OCC (stereo not given) | 0.728 | 0.781 | 0.819 | 1.03 | 0.901 |
| COc1ccccc1CNC(=O)CCn1c(=O)[nH]c2ccsc2c1=O | 0.477 | 0.712 | 1 | 0.805 | 0.769 |
| COc1ccc(C2c3ccc4ccccc4c3Oc3ncn(CCCN(C)C)c(=N)c32)cc1 (stereo not given) | 0.0367 | 0.0483 | 0.0339 | 0.0316 | 0 |
| CC(O)(c1ccc(Cl)cc1)C(CN1CCCCC1)c1ccccc1 (stereo not given) | 0.115 | 0.32 | 0.809 | 0.818 | 0.802 |
| COc1ccc(CCNC(=O)c2cc(S(=O)(=O)N3CC(C)CC(C)C3)ccc2Sc2ccc(F)cc2)cc1OC (stereo not given) | 0.104 | 0.445 | 0.844 | 0.769 | 0.987 |

| Structure (SMILES) | viability index [1] | viability index [2] | viability index [3] | viability index [4] | viability index [5] |
| --- | --- | --- | --- | --- | --- |
| COc1nc(Nc2ccc(C(C)C)cc2)nc(OC)n1 | 1.18 | 0.871 | 0.965 | 1.06 | 0.967 |
| CCOc1c(Cl)cc(CNCC(O)c2ccccc2)cc1OC (stereo not given) | 0.231 | 0.272 | 0.793 | 0.918 | 0.714 |
| CC1CC2=C(CC1CNCCCN(C)C)C(C)(C)CCC2 (stereo not given) | 0.383 | 0.362 | 0.48 | 0.468 | 0.312 |
| COc1ccc(CCN2CCC(CN(C)Cc3cnn(-c4ccccc4)c3)CC2)cc1 | 0.203 | 0.496 | 0.508 | 0.498 | 0.418 |
| CN(C)CCCNc1c2ccccc2nc2ccccc12 | 0.0663 | 0.0164 | 0.0835 | 0.201 | 0.231 |
| Cc1ccccc1OCCSc1nc2ccc(NC(=O)c3cccs3)cc2s1 | 1.13 | 0.918 | 1.08 | 0.927 | 1.27 |
| Cc1cc(C)c2c(c1)OCN(Cc1ccccc1Cl)C2 | 0.0442 | 0.13 | 0.569 | 0.663 | 0.615 |
| CCCn1c(=N)c(C(=O)NC2CCCCC2)cc2c(=O)n3cccc(C)c3nc21 | 0.45 | 0.612 | 1.06 | 0.981 | 0.805 |
| Cc1ccc(-c2cc(C(=O)Nc3ccc(S(=O)(=O)N4CCCCC4)cc3)[nH]n2)c(O)c1 | 0.453 | 0.939 | 0.973 | 1.09 | 0.967 |
| O=C(NC1CCN(Cc2ccccc2)CC1)c1cc(-c2ccncc2)nc2ccc(Cl)cc12 | 0.601 | 0.662 | 1.08 | 0.994 | 0.791 |
| O=C(Nc1nc(-c2ccccn2)cs1)c1ccccc1Br | 0.0807 | 0.13 | 0.147 | 0.158 | 0.0989 |
| CCCOCc1cc(CN2CCN(c3cccc(Cl)c3)CC2)c(O)c2ncccc12 | 0.00962 | 0.0225 | 0.0244 | 0.0127 | 0 |
| Cc1ccc2cc3c(N)c4c(C)ccc(C)c4nc3nc2c1 | 0.0542 | 0.005 | 0.0231 | 0.00316 | 0.026 |
| Cc1cc(=O)oc2c1ccc1oc(C(=O)c3ccccc3)c(C)c12 | 0.948 | 1 | 0.867 | 0.972 | 1.01 |
| OC(CNC1CCCC1)Cn1c2ccccc2c2ccccc21 (stereo not given) | 0.0475 | 0.0783 | 0.181 | 0.286 | 0.22 |
| CC1(c2ccccc2)Nc2ccccc2-c2nc3ccccc3n21 (stereo not given) | 0.183 | 0.109 | 0.298 | 0.498 | 0.0659 |
| CN(C)c1ccc(C=Cc2nc(=O)c3ccccc3o2)cc1 | 0.611 | 0.713 | 0.82 | 0.921 | 0.835 |
| COc1cccc(NC(=O)Cn2c(C)c(C#N)c3ccccc32)c1 | 0.0586 | 0.129 | 0.252 | 0.605 | 0.363 |
| CCOC(=O)C1=C(c2ccccc2)N=c2sc(=Cc3cc(C)n(-c4ccc(F)cc4)c3C)c(=O)n2C1c1cccc(OC)c1OC (stereo not given) | 0.806 | 0.787 | 0.996 | 0.839 | 0.703 |
| O=C(Nc1ccccc1O)c1ccc(Oc2cccc(C(=O)Nc3ccccc3O)c2)cc1 | 0.00331 | 0.161 | 0.434 | 0.456 | 0.462 |

Reference: the supplement of paper PMC4723716
